Assay outcomes deposited in PubChem BioAssay by several laboratories.
Sampled rows, rich in hits. Any-hit rate of the full collection: about 3.2%.
TMEM16A act = mouse TMEM16A channel activation, primary screen | Q8BHY3 | HEK293 TMEM16A/YFP-H148Q/I152L, iodide quench fluorescence; active compounds read low | B-score at 10 µM | 340,000 tested, 0.3% active | AID 623877;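 active = fluorescence-ratio B-score plate-corrected deviation score at least 3 library SD below zero, with starting fluorescence score within 5 deviations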;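 note: channel opened by trigger with iodide after compound preincubation; score built on the fluorescence ratio of max minus min over baseline; more negative score means more quench and so TMEM16A activation or potentiation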
HDAC3 inh = blocks human histone deacetylase 3 | AID 2718 | 320,000 tested, 0.15% active | O15379 | inhibition, % at 8.3 µM | recombinant HDAC3, fluorogenic peptide/trypsin coupled, fluorescence; in the data active = inhibition above about 26%, passing the limit was not always enough; inconclusive = no clear call, values can overlap the other calls
CHT PAM = allosteric activators of human choline transporter CHT. Q9GZV3. CHT-expressing cells, membrane potential dye, choline EC20; active compounds read high; LV-AA mutant CHT in HEK293 cells. B-score at 10 µM. 310,000 tested, 0.49% active. AID 488977;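 active = initial fluorescence not abnormally high and integrated response B-score, plate-corrected, over 3 SD above library mean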
Target sequence (Q9GZV3 whole entry, looked up): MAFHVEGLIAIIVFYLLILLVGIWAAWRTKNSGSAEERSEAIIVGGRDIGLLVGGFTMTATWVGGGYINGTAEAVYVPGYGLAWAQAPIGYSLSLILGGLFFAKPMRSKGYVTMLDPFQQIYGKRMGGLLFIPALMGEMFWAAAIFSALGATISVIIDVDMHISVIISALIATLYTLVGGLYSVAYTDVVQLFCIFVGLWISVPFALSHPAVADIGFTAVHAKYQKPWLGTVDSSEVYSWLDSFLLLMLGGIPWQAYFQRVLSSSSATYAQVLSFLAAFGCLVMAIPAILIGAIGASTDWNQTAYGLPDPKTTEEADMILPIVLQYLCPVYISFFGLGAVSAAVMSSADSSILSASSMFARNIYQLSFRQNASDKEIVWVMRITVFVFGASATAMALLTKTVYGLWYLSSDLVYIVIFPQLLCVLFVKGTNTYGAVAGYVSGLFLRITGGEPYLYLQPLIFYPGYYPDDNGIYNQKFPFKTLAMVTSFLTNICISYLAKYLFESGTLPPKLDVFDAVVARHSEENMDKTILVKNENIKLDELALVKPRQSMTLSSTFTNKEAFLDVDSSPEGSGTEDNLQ
PHOSPHO1 inh = blocks human PHOSPHO1 phosphatase activity; recombinant PHOSPHO1, absorbance phosphatase assay; inhibition, % at 13.3 µM; 290,000 tested, 1.1% active; in the data active = inhibition above about 60%
TMEM16A inh = blocks the mouse calcium-activated chloride channel TMEM16A | Q8BHY3 | HEK293 TMEM16A/YFP iodide influx fluorescence, ionomycin | normalized B-score (activity score, 25-100; higher = stronger inhibition) at 10 µM | 310,000 tested, 1.2% active | AID 588511;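 active = ratio plate-corrected score three or more library SD toward inhibition, starting fluorescence score within five deviations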;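 note: score derived from kinetic fluorescence span divided by baseline fluorescence per well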
CHT inh = inhibits the human high affinity choline transporter | CHT-expressing cells, membrane potential dye, choline response; active compounds read low | B-score at 10 µM | 310,000 tested, 0.86% active | AID 488975;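 active = B-score over 3 SD under the library average, and starting fluorescence ratio not unusually high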;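 note: choline stimulus applied at its EC90 after an EC20 pre-addition; B-score computed on integrated fluorescence ratio after choline addition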
* marks the source's active call; other numbers are inactive results.

`COc1ccc(-c2ccoc2)cc1[C@H]1[C@H]2C=CC[C@@H](C)[C@@H]2C(=O)N1Cc1ccccc1` gave TMEM16A act inactive, HDAC3 inh 3, CHT PAM inactive, PHOSPHO1 inh 26, TMEM16A inh inactive and CHT inh inactive.
`COc1cccc(CN(C)C(=O)c2cc(-c3ccc(OC)c(OC)c3)nc3ccccc23)c1` gave TMEM16A act inactive, HDAC3 inh -11, CHT PAM inactive, PHOSPHO1 inh -62, TMEM16A inh inactive and CHT inh inactive.
Screening Cc1ccc(NC(=O)CSc2ncnc3ccccc23)cc1S(=O)(=O)N1CCOCC1 returned TMEM16A act inactive, HDAC3 inh 4, CHT PAM inactive, PHOSPHO1 inh 24, TMEM16A inh 25* and CHT inh inactive.
`Cc1cc(C)c2c(n1)sc1c(N3CCN(CCO)CC3)ncnc12` gave TMEM16A act inactive, HDAC3 inh -5, CHT PAM inactive, PHOSPHO1 inh 31, TMEM16A inh inactive and CHT inh inactive.
COC(=O)c1ccc2c(c1)C(C)(C)C(/C=C/c1ccc(O)cc1)=[N+]2C was read as TMEM16A act inactive, HDAC3 inh 4, CHT PAM 6.5*, PHOSPHO1 inh -34, TMEM16A inh inactive and CHT inh inactive.
CCOC(=O)c1cnc(-n2nc(C)cc2C)nc1NCc1ccccc1 was read as TMEM16A act inactive, HDAC3 inh -4, CHT PAM inactive, PHOSPHO1 inh 55, TMEM16A inh 100* and CHT inh inactive.
For Cc1ccc(S(=O)(=O)c2ccc(Cl)cc2)cc1S(=O)(=O)N1CCOCC1 the results were TMEM16A act inactive, HDAC3 inh -3, CHT PAM inactive, PHOSPHO1 inh -5, TMEM16A inh 25* and CHT inh inactive.
Screening C=CCNC(=O)COC(=O)c1ccc(Cl)c(S(N)(=O)=O)c1 returned TMEM16A act -29*, HDAC3 inh -12, CHT PAM inactive, PHOSPHO1 inh 32, TMEM16A inh inactive and CHT inh inactive.
Cc1ccc(-n2c(-c3cnccn3)n[nH]c2=S)c(Br)c1 was read as TMEM16A act inactive, HDAC3 inh 3, CHT PAM inactive, PHOSPHO1 inh -109, TMEM16A inh inactive and CHT inh inactive.
For CCOC(=O)C1=NN(c2cccc(C)c2)C2(S1)SC(C(C)=O)=C(C)N2c1ccccc1 (stereo not drawn) the results were TMEM16A act inactive, HDAC3 inh 13, CHT PAM inactive, PHOSPHO1 inh 62*, TMEM16A inh inactive and CHT inh inactive.
CC(C)[C@@H](NC(=O)C1CCN(C(=O)[C@@H]2CCCN2C(=O)OC(C)(C)C)CC1)C(=O)NCc1ccc(F)cc1 was read as TMEM16A act -24*, HDAC3 inh 8, CHT PAM inactive, PHOSPHO1 inh 40, TMEM16A inh inactive and CHT inh inactive.
COc1ccc2cc(CN(CC3COCCO3)S(=O)(=O)c3ccccc3)c(=O)[nH]c2c1 (stereo not drawn) was read as TMEM16A act inactive and PHOSPHO1 inh 9.
Screening Cn1c(CN2CCN(C(=O)c3ccco3)CC2)nc2cc([N+](=O)[O-])ccc21 returned TMEM16A act inactive, HDAC3 inh 8, CHT PAM inactive, PHOSPHO1 inh 66*, TMEM16A inh inactive and CHT inh inactive.
`O=C(C1=C(O)C(=O)N(CCCn2ccnc2)C1c1ccc(F)cc1)c1ccco1` (stereo not drawn) gave TMEM16A act inactive, HDAC3 inh -1, CHT PAM inactive, PHOSPHO1 inh 38, TMEM16A inh inactive and CHT inh inactive.
CCCCn1c(=O)nc2n(-c3ccccc3C)c3ccccc3cc-2c1=O was read as TMEM16A act inactive, HDAC3 inh -58, CHT PAM inactive, PHOSPHO1 inh -5, TMEM16A inh 25* and CHT inh inactive.
`CS(=O)(=O)c1ccc(Cl)c(NC(=O)COC(=O)c2ccc(S(=O)(=O)N3CCCC3)cc2)c1` gave TMEM16A act inactive and HDAC3 inh -11.
Screening COc1ccccc1OC(C)c1nnc(SCC(=O)Nc2c(C)n(C)n(-c3ccccc3)c2=O)n1-c1ccccc1 (stereo not drawn) returned TMEM16A act inactive, HDAC3 inh -3, CHT PAM inactive, PHOSPHO1 inh 40, TMEM16A inh inactive and CHT inh inactive.
For CCc1nn(CC(=O)NCCN2CCOCC2)c(=O)c2cc3c(OC)cccc3n12 the results were TMEM16A act inactive, HDAC3 inh -90, CHT PAM inactive, PHOSPHO1 inh 0, TMEM16A inh inactive and CHT inh inactive.
`O=S(=O)(c1ccc2nc(-c3ccco3)c(-c3ccco3)nc2c1)N1CCOCC1` gave TMEM16A act inactive, HDAC3 inh 15, CHT PAM inactive, PHOSPHO1 inh 65*, TMEM16A inh inactive and CHT inh inactive.
`Cc1ccc(NC(=O)C(NC2CCCc3ccccc32)c2ccccc2)c([N+](=O)[O-])c1` (stereo not drawn) gave TMEM16A act -5.8*, HDAC3 inh -2, CHT PAM inactive, PHOSPHO1 inh -16, TMEM16A inh inactive and CHT inh inactive.
CC(=O)Nc1ccc(OCC(O)CN2CCN(S(=O)(=O)c3ccc(NC(C)=O)cc3)CC2)cc1 (stereo not drawn) was read as TMEM16A act inactive, HDAC3 inh 0, CHT PAM inactive, PHOSPHO1 inh 14, TMEM16A inh 100* and CHT inh inactive.
O=c1[nH]ncn2cccc12 was read as TMEM16A act inactive, HDAC3 inh 6, CHT PAM inactive, PHOSPHO1 inh -30, TMEM16A inh 100* and CHT inh inactive.
`COc1cccc(OC)c1C(=O)NNC(=O)c1cccc(COc2ccc3c(c2)CCC3)c1` gave TMEM16A act inactive, HDAC3 inh -9, CHT PAM inactive, PHOSPHO1 inh 6, TMEM16A inh 25* and CHT inh inactive.
For COc1ccccc1C(=O)CSc1n[nH]c(N)n1 the results were TMEM16A act inactive, HDAC3 inh -2, CHT PAM inactive, PHOSPHO1 inh 80*, TMEM16A inh inactive and CHT inh inactive.
Screening CCCCOC(=O)c1ccc(NC(=O)C(=O)NCC2CCCO2)cc1 (stereo not drawn) returned TMEM16A act inactive, HDAC3 inh -3, CHT PAM inactive, PHOSPHO1 inh 20, TMEM16A inh inactive and CHT inh inactive.
`CCOC(=O)N1CCN(C(=O)C2CCC(=O)N(CCCc3ccccc3)C2)CC1` (stereo not drawn) gave TMEM16A act inactive, HDAC3 inh 4, CHT PAM inactive, PHOSPHO1 inh 61*, TMEM16A inh inactive and CHT inh inactive.
`CC(C)(C)OC(=O)N1CCC(C(=O)N[C@H](Cc2ccccc2)C(=O)O)CC1` gave TMEM16A act inactive, HDAC3 inh 1, CHT PAM inactive, PHOSPHO1 inh 34, TMEM16A inh inactive and CHT inh inactive.
For CCOC(=O)/C(C#N)=C/c1cccc([N+](=O)[O-])c1 the results were TMEM16A act inactive, HDAC3 inh 6, CHT PAM inactive, PHOSPHO1 inh 64*, TMEM16A inh inactive and CHT inh inactive.
